Screening results (PubChem BioAssay)
Sampled rows, rich in hits. Any-hit rate of the full collection: about 22%.
Pf growth 48h = inhibits P. falciparum growth in the first generation, 48 h | P. falciparum luciferase growth in erythrocytes, 48 h | Potency, µM (top dose mostly 28.7 µM), usual class: inhibitors | 310,000 tested, 5.9% active | AID 504832
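Luciferase-expressing P. falciparum in infected erythrocytes (2% hematocrit, 0.1% parasitemia final) in RPMI 1640/0.5% Albumax were exposed to compound for 48 hours at 37 C, 5% CO2; growth read as luminescence.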
Cycloheximide cs = counter-screen hit for Shiga toxin inhibitors, cycloheximide; cell reporter, cycloheximide protein synthesis inhibition counterscreen; max response, %; 300,000 tested, 12% active; in the data active = max response mostly above about 13%, no sharp cut-off; inactive = mostly below about 14%; note: read at 38.3 µM for the half of the compounds with a filed dose
LmPK inhibitor = blocks Leishmania mexicana pyruvate kinase activity. 290,000 tested, 0.37% active. Q27686. Potency, µM (top dose mostly 57.5 µM), most hits filed as inhibitors. purified LmPK, Kinase-Glo ATP luminescence, 1 h
Target sequence (Q27686 whole entry, looked up): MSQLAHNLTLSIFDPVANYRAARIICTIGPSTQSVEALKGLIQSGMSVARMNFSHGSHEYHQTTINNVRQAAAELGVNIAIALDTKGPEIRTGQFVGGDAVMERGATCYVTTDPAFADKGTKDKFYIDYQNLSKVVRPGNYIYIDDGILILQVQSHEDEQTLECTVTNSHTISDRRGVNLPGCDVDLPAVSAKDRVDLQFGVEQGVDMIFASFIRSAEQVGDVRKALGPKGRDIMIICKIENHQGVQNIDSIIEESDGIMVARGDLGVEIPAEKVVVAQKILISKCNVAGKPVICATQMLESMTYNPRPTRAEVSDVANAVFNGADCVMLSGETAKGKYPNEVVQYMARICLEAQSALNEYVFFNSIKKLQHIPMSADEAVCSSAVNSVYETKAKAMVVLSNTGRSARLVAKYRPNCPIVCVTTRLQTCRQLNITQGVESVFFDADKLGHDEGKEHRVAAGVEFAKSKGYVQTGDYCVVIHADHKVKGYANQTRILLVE
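Purified LmPK (0.1 nM) with 0.5 mM PEP and 0.1 mM ADP in imidazole buffer pH 7.2 with MgCl2/KCl, 1 h at room temperature. ATP formed was read by luciferase luminescence and normalized to no-enzyme and uninhibited controls.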
Shiga inhibitor = inhibitors of Shiga toxin in Vero cells | 290,000 tested, 9.2% active | inhibition, % at 38.7 µM | Vero cells, Shiga toxin protein synthesis inhibition reporter; in the data active = inhibition mostly above about 28%, no sharp cut-off; inactive = mostly below about 43%
Pf growth 96h = inhibits malaria parasite growth, 96 h. P. falciparum luciferase reporter growth, 96 h. Potency, µM (series often up to 28.7 µM), hits mostly inhibitors. 320,000 tested, 6.9% active. AID 504834
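Parasite growth measured via integrated firefly luciferase reporter in P. falciparum. Infected erythrocytes at 2% hematocrit, 0.05% parasitemia final were treated 96 hours at 37 C under 5% CO2, and luminescence was read.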
Large screens that a line does not name were inactive. Unless noted, calls come from the whole dose curve; as a rule, active = well fitted inhibition curve with a large enough effect; inconclusive = small, poorly fitted or top-dose-only effect, or another doubt; inactive = no such curve, though single readings can be large or run the other way.

NS(=O)(=O)c1ccc(NC(=O)CSc2n[nH]c(=O)n2C2CC2)cc1	none (no result: Cycloheximide cs, LmPK inhibitor, Shiga inhibitor)
COc1cc(/C=c2\sc3n(c2=O)CCCN=3)ccc1O	Cycloheximide cs 25
COc1ccc(/C=C(\CC(=O)O)c2nc3ccccc3s2)cc1O	Shiga inhibitor 72
O=C(CSc1nc2c(c(C(F)(F)F)n1)CCc1ccccc1-2)NCc1ccccc1	none
COc1ccc(OCc2nnc(SCC(=O)NC3CC3)n2C)cc1	none
CCCCN1C(=O)CCC(C(=O)O)C1c1ccc([N+](=O)[O-])cc1 (centres undefined)	none
Cc1ccc(C(=O)NC2CCN(S(=O)(=O)c3ccccc3F)CC2)cc1	Pf growth 96h 13.1µM (no result: Shiga inhibitor)
O=C(N/N=C/c1ccccn1)c1ccc(NC(=O)c2cccc([N+](=O)[O-])c2)cc1	Pf growth 96h inconclusive
C(=N\N1CCN(Cc2ccccc2)CC1)/c1cccs1	Cycloheximide cs 40.5, Shiga inhibitor 44.9
COc1ccccc1CNC(=O)c1cc(-c2cccnc2)nc2ccccc12	Pf growth 48h 10.4µM
CC1=C(C(=O)OC2CCCCC2)C(c2ccc(C)o2)C2=C(CC(C)(C)CC2=O)N1 (centres undefined)	Pf growth 48h 12µM
CCOc1cc(/C=N/Nc2nc(N3CCCC3)nc(N3CCCC3)n2)ccc1O	Pf growth 48h inconclusive, Pf growth 96h inconclusive
O=C(CCc1nc2ccccc2c(=O)[nH]1)NNC(=O)c1ccc(F)cc1	none (no result: Cycloheximide cs, LmPK inhibitor, Shiga inhibitor)
O=C(CSc1ncccc1-c1nc2ccccc2[nH]1)Nc1ccc2c(c1)OCCO2	Cycloheximide cs 67.7, Shiga inhibitor 91.8
Cc1ccnn1CC(=O)N/N=C/c1cccs1	none
Cc1ccc(CCNC(=O)Cn2ccc3cc(S(=O)(=O)N4CCCC4)ccc32)cc1	Pf growth 48h inconclusive
COc1ccc(CCN2C(=O)C(Oc3ccccc3C)C2c2ccc3c(c2)OCO3)cc1OC (centres undefined)	Pf growth 48h 12µM
NS(=O)(=O)c1ccc(CCNC(=O)C2CCN(S(=O)(=O)c3ccccc3)CC2)cc1	none
COc1ccc(NC(=O)c2ccc(Cl)nc2)cc1S(=O)(=O)N1CCOCC1	Pf growth 48h inconclusive, Pf growth 96h 12µM (no result: Cycloheximide cs, LmPK inhibitor, Shiga inhibitor)
Cc1cccnc1NC(=O)CNC(=O)c1cccs1	none (no result: Cycloheximide cs, LmPK inhibitor, Shiga inhibitor)
CCN(CC)C(=O)C1=C(C)NC(=S)NC1c1cn(-c2ccccc2)nc1-c1ccc(Cl)cc1 (centres undefined)	Pf growth 48h 4.1µM, Pf growth 96h inconclusive
COc1ccc(/C=C/CN2CCCC(CO)(Cc3cccc(Cl)c3)C2)cc1 (centres undefined)	Pf growth 48h 13µM
CCN(CC)C(=O)Oc1ccc2oc(=O)cc(-c3cc4cccc(OC)c4o3)c2c1	none
CN1C=CC(=C2C(=O)c3ccccc3C2=O)C=C1	Cycloheximide cs 38, Pf growth 96h inconclusive (no result: Pf growth 48h)
COc1ccccc1-c1nnc(NC(=O)C(C)C)s1	none
CC1=C(C(=O)Nc2ccccn2)C(c2ccccc2Cl)NC(=S)N1 (centres undefined)	Cycloheximide cs 40, Shiga inhibitor 100, Pf growth 96h inconclusive
COc1ccc(Oc2coc3cc(OC(=O)/C=C/c4ccc(F)cc4)ccc3c2=O)cc1	Pf growth 48h inconclusive, Pf growth 96h 4.15µM
COc1ccc(NS(=O)(=O)c2cccc(NC(=O)C3=NN(c4ccccc4)C(=O)CC3)c2)cc1	Pf growth 48h inconclusive, Pf growth 96h 7.4µM
c1ccc(CNc2cncnc2)cc1	none (no result: Shiga inhibitor)
N#C/C(=C/c1ccccc1)C(=O)NCc1ccccc1	none
CCOC(=O)c1c(C)[nH]c(C(=O)CSc2nnc(C3CC3)n2N)c1C	Pf growth 48h 0.33µM, Cycloheximide cs 17 (no result: Pf growth 96h)
CC1CCN(C(=O)C(=O)Nc2sc3c(c2C(N)=O)CC(C)(C)OC3)CC1	none
FC(F)(F)COc1nc(N2CCOCC2)nc(N(c2ccccc2)c2ccccc2)n1	Pf growth 48h 3.29µM
COc1ccc(/C=C/c2ccccc2)cc1[C@H]1[C@@H]2C=CCC[C@@]2(C)C(=O)N1Cc1ccccc1	Pf growth 48h 10µM, Cycloheximide cs 20, Shiga inhibitor 44, Pf growth 96h inconclusive
C/C(=N/NC(=O)c1ccc(Br)o1)c1cccc(NC(=O)c2ccc(F)cc2)c1	Pf growth 48h inconclusive, Cycloheximide cs 49, Shiga inhibitor 120, Pf growth 96h inconclusive
CCS(=O)(=O)N1CCC(C(=O)Oc2ccccc2OC)CC1	Pf growth 96h 13.1µM
Cc1c(C)n(CCc2ccccc2)c2ncnc(NCCCO)c12	Cycloheximide cs 48.0, Shiga inhibitor 101.7
CC[C@H](C)[C@H](NC(=O)[C@H](CC(=O)O)NC(=O)[C@H](CC(C)C)NC(=O)[C@H](Cc1cnc[nH]1)NC(=O)[C@H](C)NC(=O)[C@H](Cc1ccccc1)NC(=O)[C@H](Cc1ccc(O)cc1)NC(=O)[C@@H](NC(=O)[C@H](C)NC(=O)[C@H](CCC(=O)O)NC(=O)[C@H](CCCCN)NC(=O)[C@H](CC(=O)O)NC(=O)[C@H](CCSC)NC(=O)[C@H](CC(C)C)NC(C)=O)C(C)C)C(=O)N[C@H](C(=O)N[C@@H](Cc1c[nH]c2ccccc12)C(=O)O)[C@@H](C)CC	none (no result: Pf growth 48h, LmPK inhibitor, Pf growth 96h)
COc1ccc(Cl)cc1NC(=O)NCC1CCN(Cc2cc(C)ccc2C)CC1	Pf growth 96h inconclusive
CC(C)(C)c1nnc(NC(=O)Nc2ccc(Cl)cc2)s1	Shiga inhibitor 29.0, Pf growth 96h inconclusive
NC(=O)c1c(NC(=O)C2CCCO2)sc2c1CCCC2 (centres undefined)	Cycloheximide cs 38, Shiga inhibitor 56
COc1ccc(F)cc1C(=O)C1CCCN(C(=O)c2ccccc2N(C)C)C1 (centres undefined)	Pf growth 48h inconclusive, Pf growth 96h inconclusive
CN(CCCNC(=O)c1ccccc1F)CCCNC(=O)c1ccccc1F	Pf growth 48h inconclusive, Pf growth 96h 9.28µM
CN(C)c1ccc(C(C[N+](=O)[O-])c2c(N)n(C)c(=O)n(C)c2=O)c(F)c1C#N (centres undefined)	none
C/C(N)=C(/C#N)C(=O)COC(=O)CNS(=O)(=O)c1c(F)cccc1F	none
COC(=O)c1c(NC(=O)COC(=O)Cn2cnc3ccccc32)sc2c1CCCC2	none
CCOC(=O)C(C)Sc1nc(=O)n2cc(C)ccc2n1 (centres undefined)	Pf growth 96h inconclusive
COC(=O)C(C)NC(=O)c1ccc(C(C)(C)C)cc1 (centres undefined)	Cycloheximide cs 31.4, Shiga inhibitor 76.9
O=C1NC[C@@H](Cc2ccc(O)cc2)N(CC2CCCCC2)C1=O	none
CCC(CC)C(=O)Nc1cc(NC(=O)C(CC)CC)cc(C(=O)O)c1	none (no result: Pf growth 96h)
COCC1CCN(C(=O)CCc2nnc(CCCCc3ccccc3)o2)CC1	Pf growth 96h inconclusive
